Measurements taken from the supplement of paper PMC8253809.

Columns and labels:
Experiment in all cases: growth inhibition (% activity, log2 RLU normalised to DMSO / staurosporine); higher = more growth inhibition
Conditions in all cases: 33 µM
DIPGX29 = test system: DIPGX29 (H3.3 K27M diffuse intrinsic pontine glioma line)
Procedure, shortened: (§1)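 The growth-inhibition value is the median over replicates. pHGG cell lines and H9-derived neural stem cells on Geltrex-coated 384-well plates received approved drugs by pin tool at a single final concentration of about 33 μM, in triplicate, for 7 days at 37 °C, 5% CO2. CellTiter-Glo luminescence was log2-transformed and normalised per plate to % activity between solvent and positive control wells.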

DIPGX37 = test system: DIPGX37 (H3.3 K27M diffuse intrinsic pontine glioma line)
Procedure, shortened: as §1

DIPGX7 = test system: DIPGX7 (H3.3 K27M diffuse intrinsic pontine glioma line)
Procedure, shortened: as §1

DIPGX9 = test system: DIPGX9 (diffuse intrinsic pontine glioma line)
Procedure, shortened: as §1

HGGX39 = test system: HGGX39 (paediatric high-grade glioma line)
Procedure, shortened: as §1

HGGX6 = test system: HGGX6 (H3.3 G34R paediatric high-grade glioma line)
Procedure, shortened: as §1

HNSC = test system: HNSC
Procedure, shortened: as §1

SUDIPGIV = test system: SUDIPGIV (diffuse intrinsic pontine glioma line)
Procedure, shortened: as §1

SUDIPGVI = test system: SUDIPGVI (diffuse intrinsic pontine glioma line)
Procedure, shortened: as §1

SUDIPGXIII = test system: SUDIPGXIII (diffuse intrinsic pontine glioma line)
Procedure, shortened: as §1

SMILES | growth inhibition (DIPGX29) [%] | growth inhibition (DIPGX37) [%] | growth inhibition (DIPGX7) [%] | growth inhibition (DIPGX9) [%] | growth inhibition (HGGX39) [%] | growth inhibition (HGGX6) [%] | growth inhibition (HNSC) [%] | growth inhibition (SUDIPGIV) [%] | growth inhibition (SUDIPGVI) [%] | growth inhibition (SUDIPGXIII) [%]
O[C@@H]1CO[C@H]2[C@@H]1OC[C@@H]2O | -2.46 | 0.0638 | -2.43 | -0.699 | 0.692 | 0.785 | -3.92 | -2.68 | -0.216 | –
CCn1cc(C(=O)O)c(=O)c2ccc(C)nc21 | -2.16 | -2.18 | -0.91 | 0.0696 | -0.871 | 0.278 | -2.82 | -0.499 | -1.38 | –
O=c1ccc2ccccc2o1 | 0.12 | 0.196 | -0.587 | 2.02 | 1.94 | 0.845 | -0.623 | -0.0159 | 1.45 | –
CC(C)NCC(O)COc1cccc2ccccc12 (configuration not stated) | -0.19 | -0.496 | -0.508 | 1.12 | 0.98 | 0.0936 | -3.29 | -1.1 | 0.673 | –
CC[C@H]1OC(=O)[C@H](C)[C@@H](O[C@H]2C[C@@](C)(OC)[C@@H](O)[C@H](C)O2)[C@H](C)[C@@H](O[C@@H]2O[C@H](C)C[C@H](N(C)C)[C@H]2O)[C@](C)(O)C[C@@H](C)[C@@H]2N[C@@H](COCCOC)O[C@H]([C@H]2C)[C@]1(C)O | -1.13 | -1.4 | -1.51 | -0.804 | -0.699 | -1.07 | -4.19 | -1.28 | -0.768 | –
Cc1c(Nc2ncccc2C(=O)O)cccc1C(F)(F)F | 0.454 | 2.84 | 0.522 | 1.64 | 1.78 | 3.08 | 1.18 | -3.76 | 2.1 | –
CC1(C)S[C@@H]2[C@H](NC(=O)Cc3ccccc3)C(=O)N2[C@H]1C(=O)O | -0.211 | 1.76 | 0.712 | 0.921 | 2.76 | 0.0221 | 1.53 | 0.754 | 0.396 | –
COc1c(C)c2c(c(O)c1C/C=C(\C)CCC(=O)O)C(=O)OC2 | 19.1 | 19 | 12 | 16.2 | 18.1 | 14.7 | 57.6 | 10.7 | 11.8 | -4.08
O=C(O)c1ccccc1 | -1.57 | 1.08 | -0.546 | -0.0449 | 0.585 | -1.44 | 1.02 | 1.15 | -2.88 | 1.73
CN(C)CCC=C1c2ccccc2CCc2ccccc21 | 0.114 | 2.57 | 1.28 | 1.79 | 5.11 | 2.03 | 0.41 | 1.93 | 2.05 | –
C#C[C@]1(O)CC[C@H]2[C@@H]3CCC4=CC(=O)CC[C@@H]4[C@H]3CC[C@@]21C | -0.22 | 3.5 | 1.4 | 2.42 | 4.07 | 7.23 | 6.68 | -0.735 | 0.661 | –
CC[C@H]1OC(=O)[C@H](C)[C@@H](O[C@H]2C[C@@](C)(OC)[C@@H](O)[C@H](C)O2)[C@H](C)[C@@H](O[C@@H]2O[C@H](C)C[C@H](N(C)C)[C@H]2O)[C@](C)(O)C[C@@H](C)/C(=N\OCOCCOC)[C@H](C)[C@@H](O)[C@]1(C)O | -1.55 | -0.523 | -0.0281 | 1.56 | 1.63 | 0.659 | -0.847 | 0.447 | -0.66 | –
Cc1onc(-c2ccccc2)c1-c1ccc(S(N)(=O)=O)cc1 | 0.8 | 1.05 | 0.883 | 0.672 | 3.67 | 2.37 | -0.462 | -2.73 | 2.54 | –
CN1C(C(=O)Nc2ccccn2)=C(O)c2sccc2S1(=O)=O | -1.4 | 1.63 | -0.195 | 1.24 | 0.358 | 0.485 | -0.824 | -4.89 | 0.891 | -0.625
N#CC1(c2ccc(NC(=O)c3cccnc3NCc3ccncc3)cc2)CCCC1 | 1.93 | -3.69 | 2.91 | 3.39 | 8.17 | 4.45 | 1.96 | 7.08 | -1.37 | –
CC(C)(S)[C@@H](N)C(=O)O | 0.657 | -0.325 | 5.5 | -0.781 | 0.519 | -2.1 | 45.1 | -0.3 | 0.273 | -1.43
COc1cc([C@@H]2c3cc4c(cc3[C@@H](O[C@@H]3O[C@@H]5CO[C@@H](c6cccs6)O[C@H]5[C@H](O)[C@H]3O)[C@H]3COC(=O)[C@H]23)OCO4)cc(OC)c1O | 22 | 1.57 | 29.9 | 47.9 | 14.2 | 23.6 | 59.9 | 48 | 10 | 20.7
CCOC(CN1CCN(CC(C)C(=O)c2ccccc2)CC1)c1ccccc1 (configuration not stated) | -0.933 | -1.59 | -1.24 | -0.121 | 2.63 | 1.64 | -3.21 | -1.87 | -0.901 | 13.1
Cc1c(O)c(=O)ccn1C | -0.259 | -0.497 | -0.173 | 1.03 | 0.26 | 1.77 | -3.85 | -2.04 | 0.573 | –
N=C(N)c1ccc(N=NNc2ccc(C(=N)N)cc2)cc1 | -2.11 | -3.98 | -0.967 | -1.13 | 7.13 | 4.38 | -4.44 | 15.4 | 0.511 | –
C=C(c1ccc(C(=O)O)cc1)c1cc2c(cc1C)C(C)(C)CCC2(C)C | 8.85 | -3.45 | 11 | 10.4 | 12.4 | 9.38 | 14.6 | 6.25 | 9.87 | –
Nc1nc(=O)c2c([nH]1)NCC(CNc1ccc(C(=O)N[C@@H](CCC(=O)O)C(=O)O)cc1)N2C=O (some centres not stated) | -0.552 | 0.652 | -1.46 | -0.907 | -0.954 | -0.876 | 0.438 | -1.59 | 0.511 | -0.342
CC(C)(C#N)c1cc(Cn2cncn2)cc(C(C)(C)C#N)c1 | 1.13 | 0.615 | 0.764 | -0.00856 | 0.325 | 1.21 | 2.39 | -0.235 | 2.45 | 1.01

SMILES | growth inhibition (DIPGX29) [%] | growth inhibition (DIPGX37) [%] | growth inhibition (DIPGX7) [%] | growth inhibition (DIPGX9) [%] | growth inhibition (HGGX39) [%] | growth inhibition (HGGX6) [%] | growth inhibition (HNSC) [%] | growth inhibition (SUDIPGIV) [%] | growth inhibition (SUDIPGVI) [%] | growth inhibition (SUDIPGXIII) [%]
O=C(O)c1cccnc1Nc1cccc(C(F)(F)F)c1 | -0.796 | 3.58 | -0.0228 | 0.51 | 1.81 | 2.52 | -1.26 | -3.93 | 2.23 | –
Nc1nccs1 | -0.162 | 1.62 | -0.134 | 1.18 | -0.0642 | -1.25 | 5.02 | 0.246 | 1.08 | 0.0518
C[C@@H](O)[C@H]1C(=O)N2C(C(=O)OCOC(=O)C(C)(C)C)=C(SC3CN(C4=NCCS4)C3)[C@H](C)[C@H]12 | -0.211 | 2.3 | 0.926 | 0.809 | 1.15 | 0.471 | -0.363 | -0.736 | 2.12 | –
CCCCCCCN(CC)CCCC(O)c1ccc(NS(C)(=O)=O)cc1 (configuration not stated) | -0.358 | 0.859 | 2.25 | 1.97 | 2.78 | 0.985 | -2.1 | 0.633 | 1.61 | –
CC(C)[C@H]1CC[C@H](C(=O)N[C@H](Cc2ccccc2)C(=O)O)CC1 | -0.743 | 0.294 | 0.0113 | 0.231 | 1.32 | 1.09 | -0.0956 | -1.21 | -0.179 | –
Cc1ccc(S(=O)(=O)NC(=O)NN2CCCCCC2)cc1 | -1.75 | 0.973 | -0.7 | -1.05 | 0.24 | 1.06 | -3.09 | -2.7 | -0.0433 | –
O=c1[nH]c(=O)n([C@H]2C[C@H](O)[C@@H](CO)O2)cc1C(F)(F)F | -1.08 | 0.535 | -1.11 | 5.19 | 8.23 | -0.706 | 57.7 | 13.1 | -3.24 | 2.3
COC(=O)C1=CO[C@@H](O[C@@H]2O[C@H](CO)[C@@H](O)[C@H](O)[C@H]2O)[C@@H]2C(CO)=CC[C@H]12 | -1.79 | -0.171 | -2.08 | 0.601 | 0.266 | 2.37 | -2.11 | -1.32 | -2.76 | –
CCN1CCN(c2cc3c(cc2F)c(=O)c(C(=O)O)cn3C2CC2)CC1 | -0.107 | 1.21 | 0.805 | 1.48 | 4.31 | -0.135 | 1.17 | 1.5 | 1.16 | -0.234
CC(C)(C)C(=O)C(Oc1ccc(Cl)cc1)n1ccnc1 (configuration not stated) | 0.826 | 1.56 | 3.93 | 1.25 | 5.9 | 4.74 | 5.37 | 7.06 | 2.6 | –
CCCN1CCCC[C@H]1C(=O)Nc1c(C)cccc1C | -0.141 | 1.83 | 0.26 | 0.846 | 2.25 | 1.44 | -0.32 | -1.01 | 0.908 | –
Oc1c(Br)cc(Br)c2cccnc12 | -0.427 | 0.213 | 1.4 | 1.88 | 2.61 | 1.93 | -0.441 | 0.619 | 2.93 | –
CCCc1nc(C)c2c(=O)nc(-c3cc(S(=O)(=O)N4CCN(CC)CC4)ccc3OCC)[nH]n12 | -1.2 | -1.39 | -0.617 | 0.618 | 1.97 | 2.02 | -2.13 | 0.711 | 0.112 | –
COc1cc2c(cc1OC)CC(=O)N(CCCN(C)C[C@H]1Cc3cc(OC)c(OC)cc31)CC2 | -0.791 | 1.83 | 1.52 | 1.21 | 2.26 | 0.769 | 7.75 | 0.5 | 1.04 | –
CCC(C)n1ncn(-c2ccc(N3CCN(c4ccc(OCC5COC(Cn6cncn6)(c6ccc(Cl)cc6Cl)O5)cc4)CC3)cc2)c1=O (configuration not stated) | -0.782 | 1.27 | 1.59 | 1.24 | 4.33 | 1.37 | 7.95 | 1.44 | 1.98 | –
Cc1ncc([N+](=O)[O-])n1CC(C)O (configuration not stated) | -2.47 | -0.804 | -1.3 | 0.505 | -1.86 | 0.138 | -4.53 | -1.52 | -0.382 | –
C[C@@H]1CCN(C(=O)CC#N)C[C@@H]1N(C)c1ncnc2[nH]ccc12 | 0.671 | -1.72 | 0.986 | -0.0672 | 1.55 | -3.29 | 19.9 | -0.0962 | -2.08 | 1.44
NNc1nncc2ccccc12 | -0.649 | 0.926 | -0.1 | 1.44 | 2.03 | 0.883 | -1.94 | 2.81 | -2.33 | -0.215
C[C@H]1c2cccc(O)c2C(=O)C2=C(O)[C@]3(O)C(=O)C(C(N)=O)=C(O)[C@@H](N(C)C)[C@@H]3[C@@H](O)[C@@H]21 | 0.731 | -0.495 | 1.55 | 1.62 | 6.11 | 0.474 | 25.5 | 10.2 | -0.454 | -2.03
CCOc1cc(CC(=O)N[C@@H](CC(C)C)c2ccccc2N2CCCCC2)ccc1C(=O)O | 0.598 | -0.0763 | 1.67 | -0.0677 | 0.171 | -1.18 | -2.28 | -0.496 | -6.9 | -1.55
Nc1ccc(/N=N/c2ccccc2)c(N)n1 | -3.96 | -2.54 | 0.481 | -3.38 | -1.17 | -3.08 | 9.5 | -2.91 | -4.45 | 1.45
CCN1CCCC1CNC(=O)c1cc(S(N)(=O)=O)ccc1OC (configuration not stated) | 1.2 | 3.95 | 2.35 | 1.38 | 2.29 | 0.912 | 1.32 | 0.319 | 3.68 | 0.786
